# Over roughly 35,000 sequences, “fluorescence intensity (a.u.)” has its median near 10,000; the highest 2% begin near 52,000. The list comes from a sample in which the highest values are over-represented; it also holds similar and randomly drawn sequences.
# Target: T1, OsWOX13 (Oryza sativa, UniProt Q5QMM3 1-267)
# T1 sequence: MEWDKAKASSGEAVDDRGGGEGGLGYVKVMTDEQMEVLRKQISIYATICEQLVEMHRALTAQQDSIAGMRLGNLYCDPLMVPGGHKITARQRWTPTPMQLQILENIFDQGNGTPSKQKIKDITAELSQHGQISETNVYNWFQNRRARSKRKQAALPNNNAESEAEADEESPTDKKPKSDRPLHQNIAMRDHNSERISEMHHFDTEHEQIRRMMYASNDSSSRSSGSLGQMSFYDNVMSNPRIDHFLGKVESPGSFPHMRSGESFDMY
# Experiment: protein-binding microarray (RPBM); PBS, 2% BSA, 51.3 ng/ul salmon testes DNA, 50 uM zinc acetate, 200 nM TF, 25 C, 1 h; high values mean tight binding
# Conditions: protein: recombinant; tags: N-terminal polyhistidine and DsRed monomer fusion (pET32a); label: CyDye5-dUTP incorporated in the synthesized complementary strand; 3' TTTTT single-stranded linker to array surface; dsDNA, one strand shown
# Procedure, shortened: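 A custom Agilent array was converted to double-stranded form by primer extension with Cy5-dUTP and blocked with 2% BSA. Protein at 200 nM in PBS with 2% BSA, salmon testes DNA and 50 µM zinc acetate was applied for 1 h at 25 °C, followed by washing. The proteins were polyhistidine–DsRed N-terminal fusions of transcription factors, expressed in E. coli BL21-CodonPlus and Ni–NTA-purified. The binding signal is per-feature fluorescence intensity (arbitrary units) from an Axon 4000B scanner.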
row,Sequence,binding signal
1,ACAGTTCCTTTGTGCCAATCATTGAACCCGGGAATGCTGGCGGAGTCACCTAGTGCAG,4780 fluorescence intensity (a.u.)
2,CTCTCTAGTAATTATCCATGTGCTCGTCTGGTTGGATTGGCGGAGTCACCTAGTGCAG,5240 fluorescence intensity (a.u.)
3,TACTCTGATTTTGTCCATTACCAGCTGCAAATGGACCAGCCGGAGTCACCTAGTGCAG,19300 fluorescence intensity (a.u.)
4,GTTTGATGAGTCCGGAATAGCATATAGCACATGGAATTGGCGGAGTCACCTAGTGCAG,3510 fluorescence intensity (a.u.)
5,AGTTAGTGATTATATGATTAATCTATGGTCCAAATTATCTCGGAGTCACCTAGTGCAG,23900 fluorescence intensity (a.u.)
6,CCTTGATGATTGAACCAGTCAGCCCCAACATCTCTATAAACGGAGTCACCTAGTGCAG,25800 fluorescence intensity (a.u.)
7,TCTTGATTGAAACAATCTTTTGATCCCATAATCTTGCCCGCGGAGTCACCTAGTGCAG,63700 fluorescence intensity (a.u.)
8,TACAATTGATTATGTAAAGTTTGTGTCTTGTACTAGAGGGCGGAGTCACCTAGTGCAG,43900 fluorescence intensity (a.u.)
9,TTTCTTTTGAAATTGATTACAATCTACATAAGGAGAGTCGCGGAGTCACCTAGTGCAG,16500 fluorescence intensity (a.u.)
10,TGGATTTTAAATTAAGTAAATTGCACCAGCGGTCCTTAAACGGAGTCACCTAGTGCAG,6480 fluorescence intensity (a.u.)
11,TGGTGTAGGGTTATGATTGGATGAGTAGTGGAGGTAGGTACGGAGTCACCTAGTGCAG,8550 fluorescence intensity (a.u.)
12,TTTGATTTGATTTGATTTGATTGAATTAATTTGAGTCCGACGGAGTCACCTAGTGCAG,65400 fluorescence intensity (a.u.)
13,TACCCATCACCAAAATTACCATAAACACAACATACTTAGGCGGAGTCACCTAGTGCAG,4380 fluorescence intensity (a.u.)
14,TTAAGATAGAGGAAACATTGATTGTATGCATGCTATATATCGGAGTCACCTAGTGCAG,3750 fluorescence intensity (a.u.)
15,TTCAATTGATATAGACACAGATCTATGTGATTCACTGACACGGAGTCACCTAGTGCAG,21700 fluorescence intensity (a.u.)
16,GAATTAGCTTGATTGACAGAAACAAATGGCTACAACTACACGGAGTCACCTAGTGCAG,50600 fluorescence intensity (a.u.)
17,TGAGTAATTGATAGTGACACGGCTATCCAACCAATCCAGGCGGAGTCACCTAGTGCAG,65100 fluorescence intensity (a.u.)
18,TTATTAATTTGTAATAGGTGTATTTCGGTCTTATTAAACTCGGAGTCACCTAGTGCAG,19600 fluorescence intensity (a.u.)
19,ATGATGATTGACTTATGTGAATATATTGTCTATATATGCACGGAGTCACCTAGTGCAG,60300 fluorescence intensity (a.u.)
20,GATAATTTGAACCATAGATTTATCATTCAAAGGCTATAAACGGAGTCACCTAGTGCAG,9720 fluorescence intensity (a.u.)
21,TTGGGTGGCAATTATTAATCAGTCATGTCATTCAACTAGACGGAGTCACCTAGTGCAG,11700 fluorescence intensity (a.u.)
22,CATCTGGCGATTGCATATTAATTTGCATGGCGAAGCTTCCCGGAGTCACCTAGTGCAG,5830 fluorescence intensity (a.u.)
23,TGCTTAATTAATTATGTGCTAATGAGGTCTTTCATTTTACCGGAGTCACCTAGTGCAG,56100 fluorescence intensity (a.u.)
24,AGTTCCCTCTAATTATAATTATAATGTCCTTGGTTTAGGACGGAGTCACCTAGTGCAG,16200 fluorescence intensity (a.u.)

row,Sequence,binding signal
1,CGAGATAAATCACGGTAATCACAGCAACAGCAACAGCAACCGGAGTCACCTAGTGCAG,10400 fluorescence intensity (a.u.)
2,TAGATAAATTACCCTAAAATCCTGTAAAACTTCTGCATTTCGGAGTCACCTAGTGCAG,3350 fluorescence intensity (a.u.)
3,GCACTAGTGATTGGAACAATATTAATTTCAGAAACATTGCCGGAGTCACCTAGTGCAG,32700 fluorescence intensity (a.u.)
4,TGTATTCATCATCTAAATTATTGTTCATAAACCTATAGGCCGGAGTCACCTAGTGCAG,3420 fluorescence intensity (a.u.)
5,TATTTAAATTCAAATTGAAATTCAAATTTAAATCGGATATCGGAGTCACCTAGTGCAG,16800 fluorescence intensity (a.u.)
6,TATTTTGCTTAAATGGCTGATTAGTCAAAGCATTTGGCCACGGAGTCACCTAGTGCAG,4720 fluorescence intensity (a.u.)
7,ATACCTTATTGAAATATGATTGTTCGACTGGTTACTGAATCGGAGTCACCTAGTGCAG,19500 fluorescence intensity (a.u.)
8,CACATGATTGATATCTCGTCACTGCTCGTAACTTCAGCCTCGGAGTCACCTAGTGCAG,62100 fluorescence intensity (a.u.)
9,CTATAATTTCTGGTTACGGTGGTGACAAGTCATGTGGGCTCGGAGTCACCTAGTGCAG,13900 fluorescence intensity (a.u.)
10,TACGCATTGATTAGTTTTGTCAGGTTAGTATAGAATTTAACGGAGTCACCTAGTGCAG,14000 fluorescence intensity (a.u.)
11,ATGGCTGGGTTGATTGATATGGAGTACAAACTAAGTGTAGCGGAGTCACCTAGTGCAG,25000 fluorescence intensity (a.u.)
12,TTTATAACATTGTTAATTGATTAGGCATGCAATGCCATATCGGAGTCACCTAGTGCAG,32300 fluorescence intensity (a.u.)
13,GAATAATTACCGAAAAGGCAATTAATTAGTGACAGGGAGTCGGAGTCACCTAGTGCAG,26200 fluorescence intensity (a.u.)
14,TCAGACAAATTAAGTTTTAGCTTAGCTTATCACTTAACGGCGGAGTCACCTAGTGCAG,7680 fluorescence intensity (a.u.)
15,CTAATAACAAAACAAATTACAGATTTCGCCTGTAATATGCCGGAGTCACCTAGTGCAG,9460 fluorescence intensity (a.u.)
16,ATTAATTAGCTCTAGATTAAGCTAATTGCCATCAATGGCTCGGAGTCACCTAGTGCAG,46400 fluorescence intensity (a.u.)
17,ATTAACGACTTTTAATTTGAAACGGATTGAGTAGCTAGTTCGGAGTCACCTAGTGCAG,16100 fluorescence intensity (a.u.)
18,TTTCAAGAGATTAATTAATTTTCTCAACTTTGCAAGGGCACGGAGTCACCTAGTGCAG,16000 fluorescence intensity (a.u.)
19,TTAATTAATTGATCACTTCCAAATCATGTAGCAGTACTGTCGGAGTCACCTAGTGCAG,65400 fluorescence intensity (a.u.)
20,GGTTAATTTGACATAAACAGCGTCAGAAATGTAGTTCATGCGGAGTCACCTAGTGCAG,57900 fluorescence intensity (a.u.)
21,TATAAAATTGATGGTTGGAATTATAAATATTTCGATTGAACGGAGTCACCTAGTGCAG,9830 fluorescence intensity (a.u.)
22,GATCAAATTAATAGGTAACCCGCTGGTCAAACCTATGGGTCGGAGTCACCTAGTGCAG,18000 fluorescence intensity (a.u.)
23,ATGTAATTTCACCATAACTATATATTATAATAAGATAAGTCGGAGTCACCTAGTGCAG,8720 fluorescence intensity (a.u.)

# — PMC7819943, “Rice protein-binding microarrays: a tool to detect cis-acting elements near promoter regions in rice”
